Compound activity (PubChem BioAssay)
The list is not random: actives were taken first. Their share in the collection is about 2.3%.
Tau ThT inhib = inhibitors of human tau fibril formation, thioflavin T binding | P10636 | recombinant tau K18 P301L, heparin-induced fibrillization, ThT fluorescence | Potency, µM (titrated, usually from 57.4 µM), most hits filed as inhibitors | 270,000 tested, 2.1% active | AID 1460; further: nearly all actives have a fitted effect of over 55% in size
Target sequence (P10636 561-689 P618L limits assumed): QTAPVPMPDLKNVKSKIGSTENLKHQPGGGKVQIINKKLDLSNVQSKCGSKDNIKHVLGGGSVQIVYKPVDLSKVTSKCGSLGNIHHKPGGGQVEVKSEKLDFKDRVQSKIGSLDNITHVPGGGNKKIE
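Tau K18 P301L fragment (15 uM unlabeled plus 0.24 uM Alexa 594-labeled) in 100 mM sodium acetate pH 7 with compound, fibrillization induced by 20 uM heparin for 6 hr at 37 C. Thioflavin T (30 uM) added, fluorescence read after 1 hr (ex 450, em 510 nm).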
Tau fibril FP = tau fibrillization inhibition (FP). P10636. K18 P301L tau heparin fibrillization, Alexa594 FP, 6 h. Potency, µM (series often up to 57.7 µM), hits mostly inhibitors. 280,000 tested, 0.39% active; further: nearly all actives have a fitted effect of over 55% in size
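Human tau K18 […] P301L fragment, 15 uM unlabeled plus 0.24 uM Alexa 594-labeled tau (final), with compound and 20 uM heparin in 100 mM sodium acetate pH 7; 6 hr at 37 C, then Alexa 594 FP read.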
Coupling enz = counter-screen for Giardia aldolase inhibitors: coupling enzyme system. coupling enzyme system counterscreen, AmpLite Red fluorescence. activity change, negative = inhibition, % at 58.2 µM, hits read low. 290,000 tested, 0.67% active. AID 2472; in the data active means activity change below about -30%
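Counterscreen lacking aldolase: glyceraldehyde-3-phosphate coupling-enzyme reagent preincubated 10 min at RT with compound (at 57.5 uM final), then substrate/coupling system with AmpLite Red added; fluorescence read at 525/598 nm after 20 min RT.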
Tau fluor counter = counter-screen for tau fibril formation inhibitors; AID 1463; 280,000 tested, 0.93% active; Potency, µM (highest dose often 57.7 µM); tau K18 P301L Alexa594 fluorescence, heparin fibrillization; further: nearly all actives have a fitted effect of over 55% in size
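Human tau K18 P301L (15 uM unlabeled, 0.24 uM Alexa 594-labeled) in 100 mM sodium acetate pH 7 with 20 uM heparin, 6 hr at 37 C. ThT 30 uM added, 1 hr ambient; Alexa 594 FP and total fluorescence read at 555/632 nm.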
USP1 inh = blocks the human USP1/UAF1 deubiquitinase complex; 390,000 tested, 0.23% active; O94782; Potency, µM (doses to about 57.1 µM), usual class: inhibitors; recombinant USP1/UAF1, Ub-Rhodamine cleavage fluorescence; AID 743255; further: nearly all actives have a fitted effect of over 60% in size
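In this screen, compounds sit with the deubiquitinase complex (1nM) for 15 min at room temperature before Ub-Rho is added at 150nM final. Fluorescence rise is then followed for 6 reads every 60 seconds.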
A number is an active result; - = inactive; ? = inconclusive; . = no result given; ! = not confirmed by another sample; [ ] = dose if it differs, or a comment. Unless noted, the call rests on the fitted dose curve; in most records, active means well fitted curve in the direction sought with a large enough effect; inconclusive means small, poorly fitted or top-dose-only effect, or another doubt; inactive means no such curve, though single readings can be large; an effect the other way counts as inactive or inconclusive.

SMILES	Tau ThT inhib	Tau fibril FP	Coupling enz	Tau fluor counter	USP1 inh
O=[N+]([O-])c1ccc(N2CCN(S(=O)(=O)Cc3ccccc3)CC2)cc1N1CCOCC1	?	-	-	-	-
COC(=O)CN1C(=O)C(O)(c2c(C)[nH]c3ccccc23)c2ccccc21 (configuration not stated)	-	-	.	-	-
CN(C)S(=O)(=O)c1cc(NC(=O)CSc2nn(-c3ccc(Cl)cc3)c(=S)s2)ccc1Cl	?	25µM	-	?	-
O=C(Cn1ncc2c([nH]c3ccccc32)c1=O)Nc1cccc(C(F)(F)F)c1	-	?	.	-	-
CCOC(=O)c1c(NC(=O)c2cc3nc(-c4ccc(OC)cc4)cc(C(F)(F)F)n3n2)sc(C)c1C	-	-	.	-	-
CSc1sc(C)cc1C1C(C#N)=C(N)N(c2cccnc2)C2=C1C(=O)CC(C)(C)C2 (configuration not stated)	-	-	-	-	-
COc1ccc(/C=N\Nc2ccc([N+](=O)[O-])cc2[N+](=O)[O-])c(C(=O)O)c1OC	14µM	-	-	-	-
Cc1cc2c(cc1C)NC(CC(=O)Nc1ccccc1)C(=O)N2 (configuration not stated)	?	-	.	-	-
CCC1CCCCN1C(=O)CCS(=O)(=O)c1cc2c(cc1C)NC(=O)CO2 (configuration not stated)	?	-	.	-	-
CCCOC(=O)c1ccc(Oc2c(-c3ccc(O)cc3O)n[nH]c2C)cc1	-	-	-	-	-
COC(=O)[C@@H](NC(=O)O[C@H]1C(=O)c2cc(OC)ccc2O[C@@H]1c1ccc(OC)c(Br)c1)C(C)C	-	-	-	-	.
CCN(CC)c1cc(C)c2cc(NC(=O)/C=C/c3cc(OC)c(OC)c(OC)c3)ccc2n1	4.5µM	-	.	?	?
Cc1nc(NC2CCCCC2)c2nc(-c3ccccc3)n(CCCN3CCOCC3)c2n1	-	-	-	-	.
CCOC(=O)/C(=N\Nc1ccc(OC)cc1)c1csc(Nc2ccccc2)n1	?	?	-	7.1µM[quencher]	-
Cc1cc(C)n(-c2ncc3c(n2)N(CCO)CCOC3=O)n1	-	-	-	-	-
CCOc1ccc(CNC(=O)CCc2c(C)nn(-c3ccc(N4CCOCC4)nn3)c2C)cc1	-	-	.	-	-
CC(=O)OC[C@@H]1O[C@H](C/C=N\O[C@@H](C)CN2CCCc3nc(C)c(C)cc32)C=C[C@@H]1OC(C)=O	-[11.5 µM]	-[11.6 µM]	-	-[11.6 µM]	.
CCn1c2ccc(OC)cc2c2nc3ccccc3nc21	-	-	-	-	-
O=C(NCCc1ccccc1)c1nnc(Cc2cccc(F)c2)o1	-	-	.	-	-
COc1ccc(Cc2nc3ccccc3n2Cc2ccccc2F)cc1	?	-	.	-	?
Cc1cc(N/N=C/c2ccc([N+](=O)[O-])o2)nc2ccccc12	1.6µM	-	-	?	-
Cc1cc2n(n1)CCCN2C(=O)Nc1ccc(C)c(Cl)c1	-	-	.	-	-
O=S(=O)(c1ccc2ccccc2c1)n1nc(-c2ccco2)nc1NCc1cccc(Cl)c1	-	?	.	-	?
Nc1cc(N2CCOCC2)c(Cl)cc1[N+](=O)[O-]	?	-	-	-	-
O=C(O)/C=C\C(=O)Nc1ccc(N2CCN(c3ccc(Cl)cc3)CC2)cc1	3.55µM	?	-	?	-
SMILES	Tau ThT inhib	Tau fibril FP	Coupling enz	Tau fluor counter	USP1 inh
O=C(O)c1ccc(Nc2nc3ccccc3c3nncn23)cc1	-	-	.	-	-
Oc1ccccc1Nc1nc(NCc2ccco2)c2ccccc2n1	?	-	-	18µM[quencher]	-
O=[N+]([O-])c1ccc(-c2csc(N3CCc4ccccc4C3)n2)cc1	5.01µM	-	-	?	-
CCCCn1c(CNC(=O)C23CC4CC(CC(C4)C2)C3)nnc1SCC(=O)Nc1ccccc1	-	-	.	-	-
O=C(O)c1ccc(Cl)c(S(=O)(=O)Nc2ccc3cn[nH]c3c2)c1	-	-	-70.9	-	-
CC(C)N1CCc2c(sc(NC(=O)c3cc4cc([N+](=O)[O-])ccc4s3)c2C(N)=O)C1	4µM	-	-	?	-
CCOC(=O)/C(C#N)=C1\SS/C(=C(/C#N)C(=O)OCC)S1	2.8µM	6.3µM	-	-	.
CCc1cc(-c2n[nH]c(C)c2Oc2ccc(C(C)C)cc2)c(O)cc1O	28µM	?	-	7.1µM[quencher]	-
CCOc1ccc(-c2n[nH]c(C)c2Oc2ccccc2OC)c(O)c1	-	-	-	?	-
CCOC(=O)c1cc(NC(=O)c2ccc(F)cc2)c(=O)n2c1oc1ccc(Cl)cc12	-	-	.	-	-
CC(=O)C(Sc1nccc(-c2cccs2)n1)C(C)=O	-	-	-51	-	-
O=C1NCCCc2c1oc1ccc(O)cc21	-	-	-	-	-
CC(=O)n1cc(N(C(=O)CCl)c2ccccc2)c2ccccc21	?	-	-	-	-
N#CC(C#N)=C1NC2(CCCCC2)Cc2ccccc21	-	-	-	-	-
O=C(c1ccccc1F)N1CCN(c2ccc([N+](=O)[O-])c(NCC3CCCO3)c2)CC1 (configuration not stated)	?	-	-	-	-
CCCCc1nc2c(c3c1C[C@H](C)OC3)CN(C(=O)C1CCCCC1)CC2	-[11.5 µM]	-[11.6 µM]	-	-[11.6 µM]	.
N#CC1=C(SCC(N)=O)NC2=C(C(=O)c3ccccc32)C1c1ccc(Cl)cc1 (configuration not stated)	14.1µM	?	-	?	-
CCOC(=O)N1CCC(=NNc2ccc(S(N)(=O)=O)cc2[N+](=O)[O-])CC1	5µM	-	-	-	-
O=C1CC(Nc2ccc(N3CCOCC3)cc2)C(=O)N1c1cccc(C(F)(F)F)c1 (configuration not stated)	16µM	-	-36	-	-
CN1C(=O)/C(=C/c2ccc(-c3ccccc3[N+](=O)[O-])o2)SC1=Nc1ccc(Cl)c(C(=O)O)c1	14µM	-	-	-	?
O=C1C=CC2(OCCCO2)C(Br)=C1CO	15.8µM	?	-	-	.
O=C(NC(=S)Nc1ccccc1Cl)c1csnn1	15.8µM	?	-	-	-
CCOC(=O)CN1C(=O)C(O)(c2c(C)[nH]c3ccccc23)c2ccccc21 (configuration not stated)	?	-	-30	-	-
O=Cc1[nH]c2ccccc2c1N(C(=O)CCl)c1ccc([N+](=O)[O-])cc1	16µM	?	-	?	-
S=C(Nc1ccccc1)Nc1ccc2cn[nH]c2c1	8.91µM	-	-38.9	?	-
CCN(CC)CCCC(C)n1c(-c2ccccc2)nc2c(N3CCOCC3)nc(C)nc21 (configuration not stated)	-	-	-	-	.
O=C1C2=C(c3ccccc31)[N+](=O)[C@@H]1CCCC[C@@H]1N2[O-]	?	?	-45	-	?
